The nature of test [1]: A CellTox Green Cytotoxicity Assay to monitor cytotoxicity in HepG2 cells - 24 hour (AID 1224878). Also: nearly all actives have a fitted effect of over 45% in size. Also: potency is read from the fitted curve at half-maximal effect. In a few lines: (§1)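 Read-out is fluorescence of a cyanine dye excluded from live cells that stains DNA of dead HepG2 cells, with signal proportional to cytotoxicity. Plates were read at 0, 8, 16, 24, 32 and 40 h after compound addition.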
The nature of test [2]: A CellTox Green Cytotoxicity Assay to monitor cytotoxicity in HepG2 cells - 40 hour (AID 1224879). Also: nearly all actives have a fitted effect of over 40% in size. Also: potency is read from the fitted curve at half-maximal effect. In a few lines:
as §1

The nature of test [3]: qHTS RealTime-Glo MT Cell Viability Assay in HEK293 cells - 0 hour (AID 1224880). Also: top concentration of the series differs between compounds; nearly all actives have a fitted effect of over 45% in size. In outline: (§2)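 Cells were seeded together with NanoLuc luciferase and a prosubstrate that viable cells reduce to a luciferase substrate. After a 5 h incubation at 37 C/5% CO2, compounds were added and luminescence was measured repeatedly during 40 h of treatment.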
For orientation: In qHTS, concentration-response curves come from the screen itself.

A short description of test [4]: A CellTox Green Cytotoxicity Assay to monitor cytotoxicity in HEK293 cells - 32 hour (AID 1224881). Also: nearly all actives have a fitted effect of over 40% in size. Also: potency is read from the fitted curve at half-maximal effect. In a few lines: (§3)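 Nonlytic real-time cytotoxicity: HEK293 + CellTox Green reagent plated, 5 h preincubation, pintool compound addition (23 nL in DMSO), 37 C for 40 h, fluorescence measured at successive time points.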
The nature of test [5]: A CellTox Green Cytotoxicity Assay to monitor cytotoxicity in HepG2 cells - 0 hour (AID 1224882). Also: nearly all actives have a fitted effect of over 35% in size. In a few lines:
as §1

Test [6] is described as follows: A CellTox Green Cytotoxicity Assay to monitor cytotoxicity in HepG2 cells - 32 hour (AID 1224883). Also: nearly all actives have a fitted effect of over 50% in size. Also: potency is read from the fitted curve at half-maximal effect. In outline:
as §1

Test [7] can be described thus: A CellTox Green Cytotoxicity Assay to monitor cytotoxicity in HEK293 cells - 8 hour (AID 1224884). Also: nearly all actives have a fitted effect of over 35% in size. In outline:
as §3

The nature of test [8]: qHTS RealTime-Glo MT Cell Viability Assay in HepG2 cells - 16 hour (AID 1224885). Also: nearly all actives have a fitted effect of over 50% in size. In outline: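 HepG2 suspension premixed with RealTime-Glo reagents is plated at 600 cells per well and left 5 h at 37 C/5% CO2. Compounds in DMSO then go in, and bioluminescence reflecting viable cell number is recorded over 40 h.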
A short description of test [9]: qHTS RealTime-Glo MT Cell Viability Assay in HEK293 cells - 24 hour (AID 1224886). Also: top concentration of the series differs between compounds; nearly all actives have a fitted effect of over 50% in size. In a few lines: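 Reads taken at 0, 8, 16, 24, 32 and 40 h from the same wells. HEK293 cells (600/well) carried RealTime-Glo reagents from seeding, with compound added after a 5 h settle at 37 C.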
A short description of test [10]: qHTS RealTime-Glo MT Cell Viability Assay in HEK293 cells - 8 hour (AID 1224887). Also: top concentration of the series differs between compounds; nearly all actives have a fitted effect of over 50% in size. In outline:
as §2

A number with no mark means an inactive call. Records with an inconclusive call do not appear. Active and inactive are the calls of the source. Calls follow the shape of the dose curve; as a rule, active = well fitted curve in the direction sought with a large enough effect in the repeat runs; inconclusive = weak or mixed curves; inactive = no such curve, though single readings can be large; an effect the other way counts as inactive or inconclusive.

In PubChem BioAssay (Tox21) one finds Potency and outcome data, which are given here for 24 molecules.

In the case of `CCOC(=O)CN1CCCC1=O`, the Potency entry in [1], in [2], in test [3], in [4], in test [5] and in [6] was “inactive” each time. Besides, in [7], the Potency result is “inactive”. For the same molecule, the result in test [8], in [9] and in [10] was inactive.

For the molecule `CCN(CC)CC(=O)Oc1ccc(NC(C)=O)cc1`, the Potency result in [1], in test [2], in test [3], in test [4], in test [5] and in [6] was “inactive” each time. The Potency entry in test [7] is “inactive”. Further, the result in [8] was inactive.

On to `C/C(Cl)=C/CCl`, for which the Potency result in test [1], in [2], in test [3], in test [4], in test [5] and in test [6] was “inactive” throughout. Further, in test [7], the Potency entry was “inactive”. Further, the molecule was classed as inactive in [8], in [9] and in test [10].

Turning to `C=CCOC(=O)CCCCCCCC`, the Potency entry in test [1], in test [2], in [3], in [4], in [5] and in test [6] was “inactive” throughout. For the same molecule, the Potency result in [7] was “inactive”. The call in [8], in test [9] and in test [10] was inactive.

In the case of `COC(=O)/C=C(\C)CCC=C(C)C`, the Potency result in test [1], in test [2], in test [3], in test [4], in [5] and in test [6] was “inactive” each time. Further, the Potency entry in test [7] is “inactive”. Also, the molecule was called inactive in test [8], in test [9] and in test [10].

Turning to `CCC(=O)OCCOc1ccccc1`, the Potency entry in [1], in [2], in test [3], in test [4], in test [5] and in test [6] was “inactive” throughout. Also, the Potency entry in test [7] is “inactive”. In addition, the call in test [8], in [9] and in test [10] was inactive.

For `CC(CN1CC(=O)NC(=O)C1)N1CC(=O)NC(=O)C1` (configuration not stated), the Potency result in [1], in test [2], in [3], in test [4], in [5] and in [6] was “inactive” throughout. In test [7], the Potency entry was “inactive”. The call in [8], in [9] and in [10] was inactive.

Consider `CC(=O)OC1CCC(C(C)(C)C)CC1` (configuration not stated), for which the Potency result in test [1], in test [2], in test [3], in test [4], in test [5] and in test [6] was “inactive” throughout. In addition, the Potency entry in [7] was “inactive”. Further, the molecule was classed as inactive in test [8], in test [9] and in test [10].

Consider `CC(C)(C)OC(=O)c1ccccc1C(=O)O`, for which the Potency entry in test [1], in test [2], in [3], in test [4], in test [5] and in test [6] was “inactive” each time. Besides, the Potency result in test [7] is “inactive”. Moreover, the result in test [8], in test [9] and in test [10] was inactive.

For `N#Cc1cc(NC(=O)C(=O)O)c(Cl)c(NC(=O)C(=O)O)c1`, the Potency result in test [1], in [2], in test [3], in [4], in test [5] and in test [6] was “inactive” in each case. Moreover, in [7], the Potency entry is “inactive”. The call in [8], in test [9] and in test [10] was inactive.

For `Cc1cc(O)c(Cl)cc1C`, the Potency in test [1], in test [2] and in [6] was 49 µM (active) in each case. Besides, the Potency result in test [3], in [4], in test [5] and in [7] was “inactive” in each case. Also, the result in test [8], in test [9] and in test [10] was inactive.

`COC(=O)c1ccc(C(=O)O)cc1`: the Potency entry in test [1], in test [2], in test [3], in test [4], in test [5] and in [6] was “inactive” throughout. Also, in [7], the Potency entry was “inactive”. Also, the result in test [8], in test [9] and in [10] was inactive.

Turning to `C=CC(=O)CC`, the Potency result in [1], in test [2], in test [3], in [4], in test [5] and in test [6] was “inactive” throughout. For the same molecule, in [7], the Potency entry was “inactive”. In addition, the call in test [8], in [9] and in test [10] was inactive.

`Cc1ccc(Br)cc1`: the Potency result in test [1], in test [2], in test [3], in test [4], in test [5] and in test [6] was “inactive” each time. The Potency result in test [7] is “inactive”. For the same molecule, the result in test [8], in test [9] and in test [10] was inactive.

Regarding `C=CC(=O)OCC[N+](C)(C)C`, the Potency entry in test [1], in test [2], in test [3], in test [4], in test [5] and in test [6] was “inactive” in each case. In test [7], the Potency entry was “inactive”. The molecule was classed as inactive in test [8], in test [9] and in [10].

As for `CCCCCCCCC1CO1` (configuration not stated), the Potency result in [1], in test [2], in test [3], in test [4], in test [5] and in test [6] was “inactive” in each case. Further, the Potency entry in test [7] is “inactive”. Further, the call in test [8], in [9] and in test [10] was inactive.

`Nc1cc(S(=O)(=O)O)ccc1O`: the Potency result in test [1], in test [2], in test [3], in [4], in test [5] and in [6] was “inactive” each time. For the same molecule, the Potency result in test [7] is “inactive”. The molecule was classed as inactive in test [8], in test [9] and in test [10].

For the molecule `Cc1cc(C)c(N)c(Cl)c1`, the Potency result in test [1], in test [2], in test [3], in [4], in test [5] and in test [6] was “inactive” in each case. In addition, the Potency entry in [7] is “inactive”. The result in test [8], in test [9] and in test [10] was inactive.

For the molecule `CC(=O)Nc1ccc(OCCOCCOc2ccc(NC(C)=O)cc2)cc1`, the Potency entry in test [1], in test [2], in test [3], in test [4], in test [5] and in [6] was “inactive” throughout. For the same molecule, the Potency entry in test [7] was “inactive”. The outcome in test [8], in test [9] and in test [10] was inactive.

For the molecule `CC(C)c1cc(C(C)C)cc(C(C)C)c1`, the Potency entry in [1], in test [2], in test [3], in test [4], in test [5] and in test [6] was “inactive” throughout. For the same molecule, in [7], the Potency entry is “inactive”. The call in [8], in test [9] and in test [10] was inactive.

As for `CC(=O)c1ccc2ccc3ccccc3c2c1`, the Potency result in test [1], in test [2], in [3], in test [4], in test [5] and in test [6] was “inactive” in each case. Also, the Potency result in [7] was “inactive”. The result in [8] was inactive.

`CC(=O)c1c(C)cc(C(C)(C)C)cc1C`: the Potency in test [1] was 34.7 µM (active); in test [2], 38.9 µM (active); in [4] it was 24.5 µM (active); in [6], 38.9 µM (active). Besides, the Potency entry in test [3], in test [5] and in test [7] was “inactive” each time. In test [8], the result was inactive.

On to `CCN1CCN(C(=O)N[C@@H](C(=O)N[C@@H]2C(=O)N3C(C(=O)O)=C(CSc4nnnn4C)CS[C@H]23)c2ccc(O)cc2)C(=O)C1=O`, for which the Potency result in test [1], in [2], in test [3], in [4], in test [5] and in test [6] was “inactive” in each case. In addition, the Potency entry in test [7] was “inactive”. The outcome in test [8], in test [9] and in test [10] was inactive.

In the case of `O=C1Nc2ccccc2C1=O`, the Potency entry in test [1], in [2], in [3], in test [4], in [5] and in test [6] was “inactive” throughout. In addition, in [7], the Potency entry is “inactive”. For the same molecule, the call in test [8] was inactive.
